The assay can be described thus: UKN5_HCS_SBAD2_neurite_outgrowth: University of Konstanz (UKN) Leist Lab Neurite Outgrowth Assay in human iPSC-derived immature Dorsal Root Ganglia Neurons (UKN5) (AID 2284070). The settings on record: actives raise or lower the signal. The procedure, abridged:
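SBAD2 neurons, 24 h compound treatment, calcein-AM neurite area via HCS imaging; DMSO baseline, gain or loss of signal.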

Calls of active or inactive are those of the source. Rule for the calls: active = hit-call score of the fitted dose curve at least 0.9, where 1 is the maximum; inactive = score below 0.9.

With `CN1CCC[C@H]1c1cccnc1`, the outcome was inactive.

Consider `CC1=C(/C=C/C(C)=C/C=C/C(C)=C/C(=O)O)C(C)(C)CCC1`, for which the outcome was inactive.

The values are drawn from PubChem BioAssay (EPA / NIEHS).
